PubChem BioAssay
The source made the active and inactive calls.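 Rule for the calls, unless noted: active = fluorescence slope after compound addition differing from the mean of all screened samples at 99.7% confidence, in either direction; inactive = the rest.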

Columns and labels:
[1] = inhibitors of TNFa-induced NFkB p65 translocation, primary screen, imaging, HUVEC, MLSMR starter and 10KST1 sets (AID 438;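 active = inhibition above 20% together with a positive visual image hit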;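 note: compound added about 3h40 before a 20 min TNFalpha stimulation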;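 for inhibition: signal is the nuclear over cytoplasmic p65 intensity ratio per well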); conditions: HUVEC TNFa-induced p65 nuclear translocation; cell count: measured here: nuclei count (cytotoxicity indicator), at 2.08 µM; inhibition: at 2 µM, stronger effect = higher value, 0% TNFa-plus-vehicle, 100% no-TNFa wells
[2] = reduction of polyQ htt aggregates in cells – imaging, exon1htt(103Q)mCFP cells, high-content imaging, primary screen (AID 483;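 active = visual image review flags a hit and inhibition of aggregation exceeds 20%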;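 note: compound exposure lasted 3 days before fixation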;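 for nuclei count: percent of the per-plate median nuclei count of sample wells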); conditions: exon1htt(103Q)mCFP cell line, aggregate imaging, at 2 µM; inhibition of aggregation: stronger effect = higher value; nuclei count: measured here: cell count, toxicity
[3] = endothelial E-selectin expression blockers – imaging, HUVEC, immunofluorescence, MLSMR starter and 10KST1 sets, primary screen (AID 487;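 active = visually confirmed hit in the image check and inhibition above 20%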;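 for inhibition: signal is fraction of cell area covered by stained E-selectin grains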;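 for nuclei count: 100% = median nuclei count of all wells on the same plate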); conditions: HUVEC TNFalpha-induced E-selectin immunofluorescence imaging, at 2 µM; inhibition: stronger effect = higher value; nuclei count: measured here: cell number, toxicity
[4] = target: Voltage-gated potassium channel subunit beta-2 (Rattus norvegicus) (UniProt P62483); assay: inhibitors of rat Kvbeta2 reductase activity – biochemical, NADPH fluorescence, primary screen (AID 622;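 active = fluorescence slope higher than the sample average by over 3 SD, cut at about -0.22 in these data, passing the limit was not always enough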;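 note: slope of raw intensity against log time taken from 70 to 1610 s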); conditions: recombinant KvBeta, 4-cyanobenzaldehyde reduction, at 10 µM, stronger effect = higher value
Chain of Voltage-gated potassium channel subunit beta-2 (Rattus norvegicus) (P62483 whole entry, looked up): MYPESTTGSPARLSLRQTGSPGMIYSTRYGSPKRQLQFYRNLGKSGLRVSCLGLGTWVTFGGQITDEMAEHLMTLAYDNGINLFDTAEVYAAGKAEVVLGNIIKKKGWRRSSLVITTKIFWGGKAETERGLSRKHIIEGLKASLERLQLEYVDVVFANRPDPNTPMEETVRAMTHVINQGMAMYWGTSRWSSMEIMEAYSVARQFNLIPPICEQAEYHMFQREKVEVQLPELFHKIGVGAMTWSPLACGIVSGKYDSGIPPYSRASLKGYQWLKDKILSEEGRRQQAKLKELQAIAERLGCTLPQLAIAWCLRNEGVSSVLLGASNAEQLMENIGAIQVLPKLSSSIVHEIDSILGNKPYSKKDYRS

[5] = target: Voltage-gated potassium channel subunit beta-2 (Rattus norvegicus) (UniProt P62483); assay: enhancers of rat Kvbeta2 NADPH turnover – biochemical, NADPH fluorescence, primary screen (AID 623;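 active = NADPH fluorescence slope more negative than the mean of all samples by about 3 SD, 99.7% confidence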;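 note: fluorescence intensity change per second fitted from 20 to 320 s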); conditions: Recombinant KvBeta, NADPH fluorescence decrease slope, 10 min; at 10 µM; stronger effect = lower value
[6] = target: Alpha-2C adrenergic receptor (Homo sapiens) (UniProt P18825); assay: compounds altering alpha2C-coupled GIRK flux – cell-based, HEK293 alpha2C/GIRK1/2, thallium flux, primary screen (AID 624); conditions: thallium flux BTC fluorescence, at 10 µM, actives lie on both sides;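 note: slope of fluorescence ratio to pre-addition baseline per second over 15 to 24 s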
Chain of Alpha-2C adrenergic receptor (Homo sapiens) (P18825 whole entry, looked up): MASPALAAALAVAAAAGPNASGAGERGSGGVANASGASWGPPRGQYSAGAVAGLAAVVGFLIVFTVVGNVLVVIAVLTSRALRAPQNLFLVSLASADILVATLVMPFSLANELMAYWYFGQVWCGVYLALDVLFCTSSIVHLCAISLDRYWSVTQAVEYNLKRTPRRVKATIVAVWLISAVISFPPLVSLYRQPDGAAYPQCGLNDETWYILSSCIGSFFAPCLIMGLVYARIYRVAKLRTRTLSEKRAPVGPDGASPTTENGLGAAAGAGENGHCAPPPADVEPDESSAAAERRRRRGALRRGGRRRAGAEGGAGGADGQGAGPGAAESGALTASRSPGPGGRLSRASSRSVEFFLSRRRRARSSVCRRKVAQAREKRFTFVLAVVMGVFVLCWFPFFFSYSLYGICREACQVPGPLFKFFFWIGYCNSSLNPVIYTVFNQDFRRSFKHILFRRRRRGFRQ

[7] = blockers of RIG-like receptor reporter activation – cell-based, Sendai virus stimulus, luciferase, 10K MLSCN set, TLR/RLR signaling modifier project, primary screen (AID 602276;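 active = inhibition at or above 50% at 10 µM; inactive = inhibition below 50%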;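 note: firefly luciferase from ISG56 promoter only with Renilla not read in this screen; 0% = Sendai virus plus DMSO and 100% = medium plus DMSO without virus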); conditions: HEK293 RL24 IRF3 luciferase reporter, at 10 µM, stronger effect = higher value
[8] = TLR3 IRF3 reporter activation blockers – cell-based, poly I:C stimulus, luciferase, 10K MLSCN set, primary screen (AID 602277;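 active = inhibition of the reporter signal at or above 50%; inactive = inhibition below 50%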); conditions: HEK293-TLR3 RL24 IRF3 luciferase reporter, at 10 µM, stronger effect = higher value

Structure (SMILES) | cell count [1] | inhibition [1] | inhibition of aggregation [2] | nuclei count [2] | inhibition [3] | nuclei count [3] | fluorescence slope [4] | NADPH fluorescence slope [5] | slope [6] | inhibition [7] | inhibition [8]
CCOC(=O)C1CCCN(Cc2nc(N)nc(Nc3ccc(C)cc3)n2)C1 (stereo not given) | 580 | 1% (inactive) | -0.6% (inactive) | 90.1% | -41.3% (inactive) | 130% | -0.438 (inactive) | -0.000102 (inactive) | 0.00446 (inactive) | 22.6% (inactive) | 17.2% (inactive)
COc1ccc(-n2ncc3c(NCCCN4CCOCC4)ncnc32)cc1 | 340 | 1.4% (inactive) | -6.2% (inactive) | 116% | 1.8% (inactive) | 118% | -0.59 (inactive) | -5.4e-05 (inactive) | 0.00402 (inactive) | 44.5% (inactive) | 7.05% (inactive)
COc1ccccc1Oc1coc2c(CN3CCN(C)CC3)c(O)ccc2c1=O | 541 | -0.5% (inactive) | -8.8% (inactive) | 107% | -12.9% (inactive) | 89.1% | -0.0185 (active) | 7e-06 (inactive) | 0.00281 (inactive) | 11.8% (inactive) | 34.8% (inactive)
CC1(C)CC(CCNC(=O)c2ccco2)CC(C)(C)N1 | 387 | 2.3% (inactive) | 1.2% (inactive) | 86.4% | -91.3% (inactive) | 81.4% | -0.473 (inactive) | -1.8e-05 (inactive) | 0.00616 (inactive) | 12% (inactive) | 12.3% (inactive)
COc1ccc(OCCSc2nc3ccccc3n2CC(=O)O)cc1 | 321 | -9.2% (inactive) | -1.3% (inactive) | 108% | -133% (inactive) | 133% | -0.356 (inactive) | -5.2e-05 (inactive) | 0.00591 (inactive) | 16.6% (inactive) | 20.3% (inactive)
COc1cc(Br)cc(/C=N/c2ncn[nH]2)c1O | 376 | -8.7% (inactive) | -2.5% (inactive) | 101% | -35% (inactive) | 117% | -0.467 (inactive) | 7.7e-05 (inactive) | 0.00616 (inactive) | 12.8% (inactive) | 24.8% (inactive)
COC(=O)c1cc(OC)c(OC)cc1NC(=O)CCC1CCCC1 | 452 | 3.7% (inactive) | 14.1% (inactive) | 104% | -78.6% (inactive) | 101% | -0.637 (inactive) | -1e-05 (inactive) | 0.00682 (inactive) | 12.6% (inactive) | 22.5% (inactive)
O=S(=O)(c1ccc2nc(Cc3cccc(C(F)(F)F)c3)[nH]c2c1)N1CCOCC1 | 383 | 1% (inactive) | 0% (inactive) | 88.3% | -277% (inactive) | 105% | -0.615 (inactive) | -2.8e-06 (inactive) | 0.00522 (inactive) | 11.9% (inactive) | 26.3% (inactive)
Cn1cnc2cc(NC(=O)c3ccc(Cl)cc3)ccc21 | 829 | 6.9% (inactive) | 22.8% (inactive) | 74.5% | 3.1% (inactive) | 106% | -0.387 (inactive) | 2.4e-05 (inactive) | 0.00603 (inactive) | -39.3% (inactive) | -143% (inactive)
O=C(CCN1C(=O)c2ccccc2C1=O)NCCN1CCOCC1 | 377 | -10.6% (inactive) | 10.7% (inactive) | 96.7% | -6% (inactive) | 97% | -0.452 (inactive) | 2.7e-05 (inactive) | 0.00342 (inactive) | -7.29% (inactive) | 20.7% (inactive)
Cc1cccc(NC(=O)c2ccc3ccccc3n2)n1 | 408 | -4.5% (inactive) | 0.8% (inactive) | 86.6% | -50.9% (inactive) | 95.8% | -0.303 (inactive) | -1.5e-05 (inactive) | 0.0061 (inactive) | -11.1% (inactive) | -91.5% (inactive)
O=S1(=O)CC(N2CCCCC2)C(N2CCCCC2)C1 (stereo not given) | 394 | 3.6% (inactive) | 0.2% (inactive) | 110% | -31.5% (inactive) | 107% | -0.587 (inactive) | -1.5e-05 (inactive) | 0.00686 (inactive) | 15.3% (inactive) | 32.7% (inactive)
CC(=O)Nc1ccc(S(=O)(=O)CCC#N)cc1 | 424 | 7.2% (inactive) | 2.2% (inactive) | 90.4% | -113% (inactive) | 107% | -0.482 (inactive) | -3.9e-05 (inactive) | 0.00638 (inactive) | 11.9% (inactive) | 20% (inactive)
CC(=O)N1CCN=C1SCc1c(F)cccc1Cl | 509 | 9.8% (inactive) | -12.4% (inactive) | 110% | 9.3% (inactive) | 93.3% | -0.626 (inactive) | 1.8e-05 (inactive) | 0.00565 (inactive) | -11.7% (inactive) | 4.78% (inactive)
COc1ccc(-c2nc(CS(=O)CC(=O)NCc3ccccn3)c(C)o2)cc1 (stereo not given) | 518 | 1.9% (inactive) | -23.1% (inactive) | 104% | -25.4% (inactive) | 99.7% | -0.527 (inactive) | -1.1e-05 (inactive) | 0.00839 (inactive) | 44.5% (inactive) | 9.92% (inactive)
